Tested on: Vero E6 infected with SARS-CoV-2
Experiment: inhibition of SARS-CoV-2 cytopathic effect; higher = more antiviral protection, active = above 15
Details: 48 h

Measured: inhibition of SARS-CoV-2 cytopathic effect

COc1ccc(-c2cc3nccn3c(Nc3ncccc3C(N)=O)n2)cc1OC
inactive: 1 nM -3.34% | 8.33 nM -0.9% | 100 nM -4.75% | 833.33 nM -2.69% | 10000 nM -6.9%

Cc1ccc2c(N3CCN(CCc4cccc(N5CCNC5=O)c4)CC3)cccc2n1
inactive: 1 nM -2.94% | 8.33 nM -3.04% | 100 nM -3.97% | 833.33 nM 1.55% | 10000 nM 1.48%

CCOC(=O)c1ccc(N2NC(=O)/C(=C/c3ccc([N+](=O)[O-])o3)C2=O)cc1
inactive: 1 nM 1.63% | 8.33 nM -1.91% | 100 nM -0.91% | 833.33 nM -2.48% | 10000 nM -6.2%

CC(C)(CCCCCC(O)CCCCCC(C)(C)C(=O)O)C(=O)O [bempedoic-acid]
inactive: 1 nM 0.91% | 8.33 nM 0.43% | 100 nM 0.18% | 833.33 nM 0.98% | 10000 nM 1.16%

CCN1C[C@H](C)n2c(c(O)c3c(=O)n(Cc4ccc(F)c(Cl)c4)nc(C(=O)NC)c32)C1=O
inactive: 1 nM -0.8% | 8.33 nM 0.13% | 100 nM -1.06% | 833.33 nM 0.69% | 10000 nM -2.34%

NCCCCN(Cc1nc2ccccc2[nH]1)[C@H]1CCCc2cccnc21
inactive: 1 nM -0.42% | 8.33 nM -1.96% | 100 nM 0.37% | 833.33 nM -1.81% | 10000 nM 0.08%

CCCCNNC(=O)c1ccc(Br)cc1
inactive: 1 nM 2.76% | 8.33 nM 1.2% | 100 nM 2.26% | 833.33 nM 3.31% | 10000 nM -5.28%

CC(C)(C)c1[nH]cnc1/C=c1\[nH]c(=O)/c(=C/c2ccccc2)[nH]c1=O [plinabulin]
inactive: 1 nM 0.88% | 8.33 nM 3.39% | 100 nM -1.75% | 833.33 nM 0.24% | 10000 nM 2.48%

c1cnc(N2CCN(Cc3ccc4c(c3)OCO4)CC2)nc1 [piribedil]
inactive: 1 nM -0.1% | 100 nM 1.85% | 833.33 nM -0.64% | 10000 nM 0.85%
active: 8.33 nM 15.4%

O=C(Nc1ccc(Oc2ccc(Cl)cn2)c(Cl)c1)c1ccccn1
inactive: 1 nM 0.81% | 8.33 nM -0.54% | 100 nM 1.75% | 833.33 nM -3.64% | 10000 nM 0.26%

CSC[C@H](N)C(=O)O [S-methylcysteine]
inactive: 1 nM 4.21% | 8.33 nM 3.63% | 100 nM 1.96% | 833.33 nM -0.82% | 10000 nM 0.31%

CCOC(=S)SSC(=S)OCC [dixanthogen]
inactive: 1 nM -1.96% | 8.33 nM -1.61% | 100 nM -1.47% | 833.33 nM -0.83% | 10000 nM 1.23%

CN[C@@H]1[C@H](O)[C@H](NC)[C@H]2O[C@@]3(O)C(=O)C[C@@H](C)O[C@H]3O[C@@H]2[C@H]1O [spectinomycin]
inactive: 1 nM 1.83% | 8.33 nM 2% | 100 nM 1.36% | 833.33 nM 4.54% | 10000 nM 3.59%

C=CCN1CC[C@]2(C)c3cc(O)ccc3C[C@H]1[C@H]2C
inactive: 1 nM 1.28% | 8.33 nM 1.94% | 100 nM -1.86% | 833.33 nM 0.86% | 10000 nM 1.02%

CC(=O)OCC(=O)[C@@]1(O)CC[C@H]2[C@@H]3CCC4=CC(=O)CC[C@]4(C)[C@H]3[C@@H](O)C[C@@]21C [hydrocortisone-acetate]
inactive: 1 nM -3.27% | 8.33 nM -0.84% | 100 nM 0.23% | 833.33 nM -1.92% | 10000 nM -0.4%

NC[C@H]1O[C@H](O[C@H]2[C@H](O)[C@@H](O[C@H]3O[C@H](CO)[C@@H](O)[C@H](N)[C@H]3O)[C@H](N)C[C@@H]2N)[C@H](O)[C@@H](O)[C@@H]1O [kanamycin]
inactive: 1 nM 1.47% | 8.33 nM 2.23% | 100 nM 2.41% | 833.33 nM 3.53% | 10000 nM -0.06%

O[C@@H](CN1CCC(Cc2ccc(F)cc2)CC1)c1ccc(Cl)cc1 (racemic) [eliprodil]
inactive: 1 nM 0.81% | 8.33 nM 0.95% | 100 nM 0.19% | 833.33 nM 2.59% | 10000 nM -0.42%

Oc1ccc(C2(c3ccccc3F)CCC(F)(F)CC2)cc1
inactive: 1 nM 1.54% | 8.33 nM -0.41% | 100 nM -0.21% | 833.33 nM -1.05% | 10000 nM 0%

CCc1ccc2c(-c3cccc(Cl)c3)nc(=O)n(CC)c2n1
inactive: 1 nM -1.8% | 8.33 nM 0.23% | 100 nM 1.37% | 833.33 nM -1.65% | 10000 nM 0.57%

Source: the supplement of paper PMC13380429
